# Test results as given in PubChem BioAssay AID720517 (National Center for Advancing Translational Sciences (NCATS), 2013).
# Inconclusive results are not listed. Calls of active or inactive are those of the source. The call rests on the fitted dose curve; in most records, active means well fitted activation curve with a large enough effect; inconclusive means small, poorly fitted or top-dose-only effect; inactive means flat fitted curve, though single readings scatter.
# Experiment: qHTS for Inhibitors of Cell Surface uPA Generation: FP59 Counterscreen for Cherry-picked Compounds; further: 0% is about no effect
# Details: FP59 anthrax toxin cytotoxicity counterscreen, cells; series mostly up to 115 µM; activity (protection from FP59): at the top concentration
row,SMILES,activity (protection from FP59)
1,O=P1(NCCCl)OCCCN1CCCl (stereo not given),-0.82% (inactive)
2,COc1ccc(-c2nn(CCC#N)cc2C(=O)Nc2cccc([N+](=O)[O-])c2)cc1OC,-1.37% (inactive)
3,COC(=O)C1=C(c2cccc(OC)c2OC)C[C@@H]2CC[C@H]1N2C(=O)NC1CC1,-1.47% (inactive)
4,COc1ccccc1N1CCN(Cc2ccc(SC)cc2)CC1,-1.45% (inactive)
5,Cc1cc(C(=O)NP(=O)(N2CCOCC2)N2CCOCC2)c(C)n1C1CC1,-0.0947% (inactive)
6,c1cncc(C2CCCCN2)c1 (stereo not given),-0.643% (inactive)
7,O=C(c1ccc(F)c([N+](=O)[O-])c1)N1CC2CC(C1)c1cccc(=O)n1C2 (stereo not given),-1.17% (inactive)
8,COc1ccccc1NC(=O)N1C[C@@H]2C[C@@H](C1)c1cccc(=O)n1C2,-1.26% (inactive)
9,O=c1[nH]c(=O)n(CCc2ccccc2)c(O)c1C=NC1CC1,-1.46% (inactive)
10,C[N+](C)(C)CCOC(=O)CBr,-1.22% (inactive)
11,FC(F)(F)Oc1ccc(NC2=NCCCS2)cc1,-1.48% (inactive)
12,CCOc1ccc(CN2CCN(C(=O)Cc3ccccc3)CC2)cc1,-0.338% (inactive)
13,COc1ccc(-c2nn(CCC#N)cc2C(=O)Nc2ccccc2)cc1OC,-1.33% (inactive)
14,Cc1ccc(-n2c(O)c(C=NCCN3CCNCC3)c(=O)[nH]c2=S)cc1,-1.47% (inactive)
15,Cc1ncc(CN2CCCC(C(=O)c3cccc(OC(C)C)c3)C2)s1 (stereo not given),-1.32% (inactive)
16,Cc1ccccc1O,-1.37% (inactive)
17,COCC(=O)N1Cc2ccccc2-n2nncc2C1,-1.41% (inactive)
18,CCCCCn1c(=O)c(C(=O)Nc2ccccn2)c(O)c2ccccc21,-0.573% (inactive)
19,O=c1[nH]c(=O)n(-c2ccc(Cl)cc2)c(O)c1C=Nc1ccc(S(=O)(=O)Nc2nccs2)cc1,-1.39% (inactive)
20,CCOC(=O)c1ccc(N=Cc2c(O)n(-c3ccc(OC)cc3)c(=S)[nH]c2=O)cc1,-1.58% (inactive)
